# According to the supplement of paper PMC11624193, “Coupling cellular drug-target engagement to downstream pharmacology with CeTEAM” (Nature Communications, 2024):
# “And” between values parts separate entries of the source, which are not always exact repeats. Identical values can stand only once. Counter-ions that a name gives are not always drawn. A number with no mark means an inactive call.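 How the source made its calls: active = log2 fold change beyond 2 SD from the library mean after excluding viability outliers; inactive = within 2 SD.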
# Target: PARP1 L713F-nLuc biosensor (HCT116) (UniProt P09874)
# Sequence (P09874 whole entry L713F, looked up): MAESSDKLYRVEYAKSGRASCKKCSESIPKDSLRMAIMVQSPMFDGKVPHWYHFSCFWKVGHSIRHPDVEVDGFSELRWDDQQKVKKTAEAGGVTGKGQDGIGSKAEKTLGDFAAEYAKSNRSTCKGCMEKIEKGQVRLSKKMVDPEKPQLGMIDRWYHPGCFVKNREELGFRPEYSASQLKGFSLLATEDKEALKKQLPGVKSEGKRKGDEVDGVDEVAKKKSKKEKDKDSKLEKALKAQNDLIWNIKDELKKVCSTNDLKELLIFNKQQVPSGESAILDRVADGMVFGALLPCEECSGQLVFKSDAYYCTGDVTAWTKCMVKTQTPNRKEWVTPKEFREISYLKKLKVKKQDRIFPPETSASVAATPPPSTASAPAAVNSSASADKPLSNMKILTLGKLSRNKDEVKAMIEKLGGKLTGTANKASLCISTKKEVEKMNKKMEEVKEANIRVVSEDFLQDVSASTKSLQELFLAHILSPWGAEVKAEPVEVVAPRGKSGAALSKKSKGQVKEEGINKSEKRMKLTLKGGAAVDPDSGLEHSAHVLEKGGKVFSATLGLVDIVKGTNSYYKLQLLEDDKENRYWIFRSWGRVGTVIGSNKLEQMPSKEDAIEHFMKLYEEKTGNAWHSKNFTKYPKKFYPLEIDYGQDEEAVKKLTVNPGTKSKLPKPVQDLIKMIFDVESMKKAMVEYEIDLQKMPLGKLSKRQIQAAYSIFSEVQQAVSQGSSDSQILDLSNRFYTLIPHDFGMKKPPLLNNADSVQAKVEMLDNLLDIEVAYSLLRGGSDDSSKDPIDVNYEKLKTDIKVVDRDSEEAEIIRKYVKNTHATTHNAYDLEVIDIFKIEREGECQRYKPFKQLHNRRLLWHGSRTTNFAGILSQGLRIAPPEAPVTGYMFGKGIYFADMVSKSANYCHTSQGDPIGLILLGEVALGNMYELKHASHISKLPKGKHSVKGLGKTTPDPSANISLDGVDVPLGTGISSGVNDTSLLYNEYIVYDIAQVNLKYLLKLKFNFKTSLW
# Assay: PARP1 L713F-nLuc/akaLuc ratio relative to DMSO control (biosensor stabilization) (fold change); higher = more PARP1 biosensor stabilization (target engagement / stabilizer), active = hit call of the paper
# Conditions: stock concentration (mM; final µM = stock mM x 1): 10; 24 h
row,Structure (SMILES),PARP1 L713F-nLuc/akaLuc ratio
1,C[C@@H]1CN(CC(=O)Nc2ccc3c(c2)Cc2cccc(-c4cc(=O)cc(N5CCOCC5)o4)c2S3)C[C@H](C)O1,0.788
2,Nc1ncn([C@@H]2O[C@H](CO)[C@@H](O)[C@H]2O)c(=O)n1 [Azacitidine],4.35 (active)
3,O=C(O)CNC(=O)c1c(O)cc(CCc2ccccc2)n2ncnc12 [Enarodustat],1.29
4,CN(Cc1cnc2nc(N)nc(N)c2n1)c1ccc(C(=O)N[C@@H](CCC(=O)O)C(=O)O)cc1 [Methotrexate],0.755
5,O=C(NC[C@H](O)CN1CCc2ccccc2C1)c1ccnc(NC2CCC2)c1,0.738
6,CCCC(CCC)C(=O)O [Valproic acid (sodium salt)],0.704
7,CN(C)c1nc2c(Br)c(Br)c(Br)c(Br)c2n1CC(=O)O,1.02
8,Cc1nc(-c2cccnc2)sc1C(=O)Nc1ccccc1-c1cn2c(CN3CCOCC3)csc2n1,0.883
9,CCOC(=O)NCCCC(=O)NCCc1ccccc1 [Santacruzamate A],0.97
10,CC(C)[C@H]1C(=O)N[C@@H](CCCN=C(N)N)C(=O)NCC(=O)N[C@@H](CC(=O)O)C(=O)N[C@H](Cc2ccccc2)C(=O)N1C,0.738
11,NC(=O)c1ccc(I)c([N+](=O)[O-])c1 [Iniparib],1.12
12,O=C1C(Cl)=C(NCCN2CCOCC2)C(=O)c2ncccc21,0.636
13,N#C/C(=C\c1ccc(O)c(O)c1)C(=O)NCc1ccccc1,1.13 and 0.936
